Records with an inconclusive call do not appear. Activity calls are given as the source filed them. Calls come from the whole dose curve; as a rule, active = well fitted cell-killing curve with a large enough effect; inconclusive = small, poorly fitted or top-dose-only effect, or effect the other way; inactive = no such curve, though single readings can be large or run the other way.
% is set by controls: 0 for no effect and ±100 for the full control effect; potency is the fitted concentration of half-maximal effect.

For this assay, the system named is Jar. In words: Confirmatory qHTS for gynecologic anti-cancer compounds from libraries of approved drugs and bioactive compounds. Note: nearly all actives have a fitted effect of over 55% in size. As to conditions: gynecologic cancer cell panel viability, ATPlite luminescence, 48 h; series mostly up to 57.6 µM. In short, it runs like this: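 IC50 values derive from an ATPlite ATP-content luminescence assay following 48 h treatment at 37 C. Each compound ran as an 11-concentration, threefold series (57.5 uM to 0.977 nM); HEK 293T served as control line for selectivity index.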
For orientation: In qHTS, concentration-response curves come from the screen itself.
As for `Cc1cc(Nc2nc(N[C@@H](C)c3ncc(F)cn3)ncc2Cl)n[nH]1`, the Potency result is “inactive”.
On the same count and under the same terms, as for `C1CCC(C(CC2CCCCN2)C2CCCCC2)CC1` (stereo not given), the figure is 24.3 µM (active); as for `COCCOc1ccc2c(c1)ncn2-c1ccc2cccc(N3CCC(N)CC3)c2n1`, “inactive”; as for `Cc1nc2ccc(CN(C)c3ccc(C(=O)NC(CCC(=O)O)C(=O)O)s3)cc2c(=O)[nH]1` (stereo not given), “inactive”.
`O=C(CCCCCCNC(=O)c1cnc(N(c2ccccc2)c2ccccc2)nc1)NO`: the Potency is 8.63 µM (active).
`CN(C)C(CCOc1cccc2ccccc12)c1ccccc1` (stereo not given): the Potency result is “inactive”.
Take `Cc1cc(Nc2nc(N[C@@H](C)c3ccc(F)cc3)c(C#N)cc2F)n[nH]1`: the Potency is 2.73 µM (active).
Same read-out and setting: next, `O=C(c1ccc(F)c(F)c1Nc1ccc(I)cc1F)N1CC(O)([C@@H]2CCCCN2)C1`: 21.7 µM (active); `CC1=C(CO)C(=O)O[C@@H]([C@@H](C)[C@H]2CC[C@H]3[C@@H]4C[C@H]5O[C@]56[C@@H](O)C=CC(=O)[C@]6(C)[C@H]4CC[C@]23C)C1`: 8.41 µM (active); `COc1cc(N2CCC(N3CCN(C)CC3)CC2)ccc1Nc1ncc(Cl)c(Nc2ccccc2S(=O)(=O)C(C)C)n1`: 17.2 µM (active).
Same read-out and setting: as for `Cc1cc(Nc2cc(N3CCN(C)CC3)nc(Sc3ccc(NC(=O)C4CC4)cc3)n2)n[nH]1`, the entry is “inactive”; as for `COc1cc2c(cc1-c1c(C)noc1C)ncc1[nH]c(=O)n(C(C)c3ccccn3)c12` (stereo not given), 27.3 µM (active); as for `CC(C)(C)C(=O)OCOP(=O)(COCCn1cnc2c(N)ncnc21)OCOC(=O)C(C)(C)C`, 9.68 µM (active).
For `O=C1NC(=O)C(c2cnc3ccccn23)=C1c1cn2c3c(cccc13)CN(C(=O)N1CCOCC1)CC2`, the Potency entry is “inactive”.
As for `CCS(=O)(=O)N1CCN(c2ccc(Nc3ncc(C(N)=O)c(NC4CC4)n3)cc2)CC1`, the Potency was 12.2 µM (active).
Same read-out and setting: next, `CC(=O)O[C@H]1C(=O)[C@@]2(C)[C@H]([C@H](OC(=O)c3ccccc3)[C@]3(O)C[C@H](OC(=O)[C@H](O)[C@@H](NC(=O)c4ccccc4)c4ccccc4)C(C)=C1C3(C)C)[C@]1(OC(C)=O)CO[C@@H]1C[C@@H]2O`: 0.0366 µM (active).
Regarding `CCC(=O)N1CCN(c2ccc(-n3c(=O)ccc4cnc5ccc(-c6cnc7ccccc7c6)cc5c43)cc2C(F)(F)F)CC1`, the Potency was 1.57 µM (active).
Still for that read-out and setting: next, `Cc1ccc(NC(=O)c2ccc(CN3CCN(C)CC3)cc2)cc1Nc1nccc(-c2cccnc2)n1`: “inactive”.
On the same count and under the same terms, next, `Cn1cnc2c(F)c(Nc3ccc(Br)cc3Cl)c(C(=O)NOCCO)cc21`: “inactive”; `Nc1nc(=S)c2[nH]cnc2[nH]1`: 9.68 µM (active); `Cc1cc(C(C)Nc2ccccc2C(=O)O)c2nc(N3CCOCC3)cc(=O)n2c1` (stereo not given): 0.968 µM (active).
As to `Cc1cc(Nc2cc(N3CCN(C)CC3)nc(/C=C/c3ccccc3)n2)n[nH]1`, the Potency is 24.3 µM (active).
For `CC(C)n1c(/C=C/[C@@H](O)C[C@@H](O)CC(=O)O)c(-c2ccc(F)cc2)c2ccccc21`, the Potency is 10.9 µM (active).
For `CC(=O)Nc1cccc(-n2c(=O)n(C3CC3)c(=O)c3c(Nc4ccc(I)cc4F)n(C)c(=O)c(C)c32)c1`, the Potency entry is “inactive”.
On to `CC[C@H](Nc1ncnc2nc[nH]c12)c1nc2cccc(F)c2c(=O)n1-c1ccccc1`, for which the activity change, negative = viability loss was -10.1% [at 10.7 µM] (inactive).

Values taken from PubChem BioAssay AID1345085 (National Center for Advancing Translational Sciences (NCATS), 2018).
